# This is a sample that favours compounds with a hit; in the whole collection about 21% have one here.
# Shiga inhibitor: Shiga toxin inhibition | Vero cells, Shiga toxin protein synthesis inhibition reporter | inhibition, % at 38.7 µM | 290,000 tested, 9.2% active | AID 2315; in the data active means inhibition mostly above about 28%, no sharp cut-off; inactive means mostly below about 43%; further: 0% is about no effect
# Pf growth 48h: inhibits P. falciparum growth in the first generation, 48 h; 310,000 tested, 5.9% active; P. falciparum luciferase growth in erythrocytes, 48 h; AID 504832; Potency, µM (titrated, usually from 28.7 µM), inactives show top-dose activity change, negative = inhibition, most hits filed as inhibitors; further: potency means the concentration at half of the fitted maximal effect; on the % scale 0 is the no-effect control and ±100 the full control effect
#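 Parasite viability was followed by luminescence of a genomically integrated firefly luciferase. Cultures held 0.1% parasitemia at 2% hematocrit (final), incubated under 5% CO2 at 37 C.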
# Pf growth 96h: P. falciparum growth inhibition at 96 hour, primary screen for plastid delayed-death inhibitors; P. falciparum luciferase reporter growth, 96 h; AID 504834; 320,000 tested, 6.9% active; Potency, µM (series often up to 28.7 µM), without a hit: at the top dose activity change, negative = inhibition, actives largely listed as inhibitors; further: potency means the concentration at half of the fitted maximal effect; on the % scale 0 is the no-effect control and ±100 the full control effect
#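 Compounds incubated with erythrocytes infected by luciferase-expressing P. falciparum (2% hematocrit, 0.05% parasitemia final) for 96 hours, 37 C in 5% CO2. Growth inhibition scored as decreased luciferase luminescence.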
# Cycloheximide cs: counter-screen hit for Shiga toxin inhibitors, cycloheximide; cell reporter, cycloheximide protein synthesis inhibition counterscreen; max response, %; 300,000 tested, 12% active; in the data active means max response mostly above about 13%, no sharp cut-off; inactive means mostly below about 14%; further: read at 38.3 µM for the half of the compounds with a filed dose; 0% is about no effect
# Starred values were filed as active, the others as inactive; i = inactive; ? = inconclusive; · = no result shown; + = active, no number; [ ] = remark or other dose. Unless noted, the call rests on the fitted dose curve; in most records, active means well fitted inhibition curve with a large enough effect; inconclusive means small, poorly fitted or top-dose-only effect, or another doubt; inactive means no such curve, though single readings can be large or run the other way.
SMILES,Shiga inhibitor,Pf growth 48h,Pf growth 96h,Cycloheximide cs
CS(=O)(=O)Nc1cccc(C2=NN(S(=O)(=O)c3ccccc3)C(c3ccco3)C2)c1 (stereo unspecified),37,-26%,-1%,16*
C/C(=N/NC(=O)CNS(=O)(=O)c1ccc(C)cc1)c1cccc([N+](=O)[O-])c1,-10,-14%,?,8
Cc1ccc(-n2nc(-c3ccc(N)cc3)cc2N)cc1,61*,29%,?,32*
CN1CCN(CC(O)(c2ccc(Cl)cc2)c2ccc(Cl)cc2)CC1,-17,9.3µM*,15µM*,-10
COc1ccc(NC(=O)c2sccc2C)cn1,89*,i,175%,43*
CCOC(=O)C1CCCN(S(=O)(=O)c2c(C(=O)N3CCCCC3)c(C)n(C)c2C)C1 (stereo unspecified),-9,12%,23%,-2
COc1cc(CC(=O)OCc2ccccc2F)cc(OC)c1OC,8,17%,15%,1
CC(C)c1ccc(NC(=O)c2sccc2-n2cccc2)cc1,158*,36%,-13%,56*
CN(Cc1nccn1C)C(=O)C1CCC(=O)N(Cc2cccc(C(F)(F)F)c2)C1 (stereo unspecified),-6,12%,5%,-2
CC(C)Oc1ccc(C(=O)NN2C(=O)NC3(CCCCC3)C2=O)cc1,·,18%,58%,·
CCN(CC(=O)NC(C)C)C(=O)[C@H](C)NC(=O)c1ccc(Br)cc1,-2,5%,23%,-1
O=C(Nc1cccnc1)c1cccnc1Cl,18,9%,29%,9
CN(C)/C=N/c1ncc(C(=O)OC(C)(C)C)s1,69*,194%,132%,30*
CC(=O)Nc1ccc(-c2csc(N3CCC(C(N)=O)CC3)n2)cc1,·,?,-5%,·
O=C(Cc1ccc(-c2ccccc2)cc1)NCCN1CCOCC1,19,3%,8%,-3
Cc1cc(NC(=O)C(C)SCC(=O)OCC(=O)N(C)c2ccccc2)no1 (stereo unspecified),·,-3%,?,·
CCCOc1ccc(C(=O)Nc2ccc(Cl)cn2)cc1,77*,·,40%,30*
CC(=O)Nc1ccccc1C(=O)C(=O)Nc1ccc(Cl)cc1,75*,69%,28%,17*
O=C(c1cnn(-c2ccccc2)c1)c1ccc2ccccc2c1O,39,82%,150%,15*
COc1ccc(NC(=S)N2CCN(C(=O)c3ccco3)CC2)cc1OC,7,-1%,?,-2
CCn1c(=S)sc2c(=O)n(CC(=O)NCCCc3ccccc3)c(C)nc21,-10,33%,21%,-1
O=C(Nc1ccn(Cc2ccccc2)n1)c1ccc2c(c1)OCO2,42*,174%,-25%,24*
CCCCOC(=O)Nc1ccc(C(=O)OCCC)cc1,134*,18%,39%,29*
COC(=O)c1ccccc1NC(=O)C1COc2ccccc2O1 (stereo unspecified),122*,-16%,-6%,55*
Cc1ccc2c(CC(=O)NC3CCS(=O)(=O)C3)coc2c1C (stereo unspecified),-23,25%,?,-6
SMILES,Shiga inhibitor,Pf growth 48h,Pf growth 96h,Cycloheximide cs
Clc1ccc(Oc2nnnn2-c2ccccc2)cc1,27,33%,50%,15
CC(OC(=O)c1cc(S(=O)(=O)N(C)C)ccc1N1CCCC1)C(=O)NCc1ccccc1 (stereo unspecified),-9,0%,-19%,-1
COc1cccc(C(=O)Nc2nnc(SCC(=O)NC3CCCC3)s2)c1,31,31%,10%,7
COc1ccc(C2CC(=O)Oc3c(C(CCN4CCCCC4)c4ccc(N(C)C)cc4)c(OC)cc(OC)c32)cc1 (stereo unspecified),-11,?,9.3µM*,-12
CC(C)NC(NC(=O)Cc1ccccc1)C(Cl)(Cl)Cl (stereo unspecified),-6,6%,-5%,-2
CN(CC(=O)Nc1ccc(Cl)c(C(F)(F)F)c1)C(=O)c1ccc(OCC2CCCO2)cc1 (stereo unspecified),·,-1%,?,·
Oc1ccc(Br)cc1/C=N/n1c(C2CCCCC2)n[nH]c1=S,-12,?,-8%,1
COc1ccc(CNC(=O)CCCn2nc(C)c3c(C)n(-c4ccc(C)cc4)nc3c2=O)cc1,26,?,?,-3
C=CCNC(=S)NC(=O)c1csc([N+](=O)[O-])c1,4,9%,?,1
Cn1ncc(N=Cc2ccccc2)c1C(N)=O,26,8%,?,9
CC(=O)N1c2ccc(S(=O)(=O)N3CCCCC3)cc2CC1C(=O)NCc1cccc(Cl)c1 (stereo unspecified),-10,-8%,?,-1
O=C(Nc1ccc2c(c1)CCC2)c1ccc(Cl)nc1,64*,344%,157%,59*
CC(=O)NCc1ccc(C(=O)CSc2nnc(C3CC3)n2C2CC2)cc1,·,9%,-19%,·
N=c1ccn(Cc2cccc(Cl)c2)cc1,-9,2.6µM*,?,1
COc1ccc(-n2nc([N+](=O)[O-])c(=NCc3ccco3)n2O)cc1,80*,301%,31%,30*
O=C(Nc1ccc(S(=O)(=O)NCc2ccco2)cc1)c1ccc2ccccc2n1,51*,?,·,89*
CCCCCC(=O)N[C@@H](c1ccccc1)[C@@H](O)C(=O)O[C@H]1C[C@@]2(O)[C@@H](OC(=O)c3ccccc3)C3[C@](C)(C(=O)[C@H](O)C(=C1C)C2(C)C)[C@@H](OC1OCC(O)C(O)C1O)C[C@H]1OC[C@@]31OC(C)=O (stereo partly specified),3,?,0.17µM*,3
CCSc1nc2ccc(N3C(=O)C4C5C=CC(C5)C4C3=O)cc2s1 (stereo unspecified),50*,52%,80%,27*
CNNC(=S)Nc1cccc(C(F)(F)F)c1,-3,4.1µM*,?,-2
CCOc1ccc(NC(=O)c2nn(-c3ccc(OC)cc3OC)c(=O)c3ccccc23)cc1,30,?,3%,-1
CC(=O)Nc1nonc1NC(=O)c1ccc(C(C)(C)C)cc1,58*,?,132%,20*
O=C(CCS(=O)(=O)c1ccc(Br)cc1)NCCC1=CCCCC1,12,4%,41%,-3
COc1ccc(CCNc2cc(C)nc3c(-c4ccccc4)cnn23)cc1OC,+,-24%,-5%,48*
COC(=O)c1[nH]c2ccc(Br)cc2c1NC(=O)C(C)N1CCN(C2CCCCC2)CC1 (stereo unspecified),13,?,2.1µM*,-6
O=C(COC(=O)CCc1nc2ccccc2s1)NC(=O)NCc1ccco1,29,29%,-23%,-2
CC(C)c1nc(N2CCN(C(=O)c3ccco3)CC2)c2c3c(sc2n1)CCCC3,-3,10µM*,15%,0
COc1ccc(N2C(=NC(=O)C3CCCCC3)SC3CS(=O)(=O)CC32)c(OC)c1 (stereo unspecified),-13,1%,?,-11
O=C(Oc1ccc2ccc(=O)oc2c1)c1ccco1,-1,161%,13%,4

# Source: PubChem
